Our source for the % bound values is PubChem BioAssay AID651828 (ICCB-Longwood Screening Facility, Harvard Medical School, 2012).

Values joined by “and” are separate entries in the source; they are usually repeats but may differ in a detail not shown here. Equal values may be shown once. Hit rate of the full screen: of about 20,000 compounds, about 25 (0.1%) were called active. Many of the other results were omitted from the sample, so actives are more common in it than they were. Values without a mark were called inactive. Cut-off read from the data, not from the text of the source: active = % bound below about 75%; inactive = the rest.

Nucleoprotein (Rift valley fever virus (strain ZH-548 M12)), sequence (P21700 whole entry, looked up): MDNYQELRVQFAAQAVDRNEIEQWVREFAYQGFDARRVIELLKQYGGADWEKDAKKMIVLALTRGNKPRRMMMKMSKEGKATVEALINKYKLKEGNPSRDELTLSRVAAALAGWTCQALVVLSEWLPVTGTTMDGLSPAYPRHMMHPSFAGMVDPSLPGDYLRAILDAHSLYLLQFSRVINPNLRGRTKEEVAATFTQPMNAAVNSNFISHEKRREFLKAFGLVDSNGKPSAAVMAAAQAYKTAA

The assay concerns the target Nucleoprotein (Rift valley fever virus (strain ZH-548 M12)) (UniProt P21700). Put plainly: inhibitors of RVFV nucleoprotein–RNA binding, primary screen, biochemical, fluorescence polarization (AID 651828). The settings on record: RVFV N-RNA binding, stronger effect = lower value, concentration not given here. For orientation: In fluorescence polarisation assays a small probe gives low polarisation when free and higher when bound to something large.
With `CCOc1ccc(NC(=O)CSc2nc(=O)n(CCCN3CCOCC3)c3c2CCCC3)cc1`, the % bound was 105%.
With `Cc1ccc2occ(CN3CCSCC3)c(=O)c2c1`, the % bound was 100%.
As for `COc1ccc2oc(=O)c(S(=O)(=O)c3ccccc3)cc2c1`, the figure is 85%.
For the compound `Cc1onc(-c2ccccc2Cl)c1C(=O)N(Cc1nc(-c2ccccc2)no1)C(C)C`, the % bound is 89%.
To `COc1ccc(-c2cc(-c3nnc(N)o3)no2)cc1OC` belongs 92.5%.
To `CC(C)N1C(=O)CNC1=S` belongs 98%.
In the case of `O=c1[nH]c(O)c(C=Nc2ccccc2)c(=O)[nH]1`, the % bound is 101%.
Turning to `O=C(Nc1ccc(C(=O)N2CCCc3ccccc32)cc1)c1ccco1`, the % bound is 95.2%.
On to `O=c1[nH]c(NCCCN2CCOCC2)nnc1-c1ccccc1`, for which the % bound was 93.9%.
To `O=C(CC1CCCC1)NCc1cn2ccsc2n1` belongs 97.9%; to `COc1ccccc1C(c1c(C)[nH][nH]c1=O)C(C#N)C#N` (centres undefined), 95.8%.
To `CC(C)(C)c1ccc(CSc2nc3c(c(=O)[nH]2)CCC3)cc1` belongs 91%.
With `Cc1nc2sc(C(c3ccccc3Cl)N(C)Cc3ccccc3)c(O)n2n1` (centres undefined), the % bound was 108%.
As for `CCOC(=O)c1cn[nH]c1NC(=S)Nc1ccccc1`, the figure is 98.6%; as for `O=S(=O)(NCCN1CCOCC1)c1ccc(I)cc1`, 94.4%.
To `O=C(c1ccc(Br)o1)n1cnc2ccccc21` belongs 104%; to `Cc1nc(NNC(=O)c2ccccc2)cc(-c2ccccc2)n1`, 91.7%; to `CC(C)Sc1nnc(NC(=O)C(C)(C)C)s1`, 96.3%.
To `CSC(=S)Nc1ccc(C)cc1` belongs 92%; to `O=C(CC1SC(=NC2CC3C=CC2C3)NC1=O)Nc1ccc(Cl)cc1` (centres undefined), 89.9%.
Turning to `COc1ccc(NC(=O)COc2cccc3c2CCN(C)C3=O)cc1`, the % bound is 90.3%.
Turning to `O=C(Nc1cccc(Nc2nccc(Nc3cccc(C(F)(F)F)c3)n2)c1)C1CC1`, the % bound is 112% and 103%.
To `O=C(Nc1ccc2c(c1)OCC1CCCN21)C1=Cc2ccccc2OC1` (centres undefined) belongs 96.2%; to `CS(=O)(=O)N1CCN(C(=O)CSc2ccccc2)CC1`, 80.6%.
For the compound `COc1ccc(C(=O)c2cnc3ccccn23)cc1Cl`, the % bound is 96.7%.
As for `CCN(CC)CCN1C(=O)C(O)=C(C(=O)/C=C/c2ccco2)C1c1ccc(OC)cc1` (centres undefined), the figure is 97.9%.
As for `COC(=O)c1ccc(COc2ccc3c(oc(=O)c4cc(OC)ccc43)c2C)o1`, the figure is 87.4%; as for `COc1ccc(C(C)=CC(=O)C(C)(C)C)cc1`, 96.7%; as for `CCOC(=O)N1CCN(C(=O)CN(c2ccccc2)S(=O)(=O)c2ccc(F)cc2)CC1`, 93.7%.
With `Nc1cc(-c2ccccc2)[nH]n1`, the % bound was 94.5%.
Take `CCN1CCN(C(c2cccnc2)c2c(NC(C)=O)sc3c2CCCC3)CC1` (centres undefined): the % bound was 109%.
As for `CN(C(=O)c1cc2cccnc2n(C)c1=O)c1ccccc1`, the % bound was 93.7%.
As for `CC12CCC(O)CC1=CCC1C2CCC2(C)/C(=N/N)CCC12` (centres undefined), the figure is 94%; as for `CS(=O)(=O)NCC(c1cccs1)N1CCc2ccccc21` (centres undefined), 95.9%.
As for `CC1(C)C/C(=N/O)c2ccoc2C1`, the figure is 97.9%; as for `O=C(c1cccc(N2C(=O)c3ccccc3C2=O)c1)N1CCOCC1`, 95%.
As for `COC(=O)c1ccc(CN2CCCC(C)C2)cc1` (centres undefined), the figure is 100%.
In the case of `COc1ccc(-c2nc3c(c(=O)c4ccccc4n3C)c(=O)n2Cc2ccco2)cc1`, the % bound is 95.8%.
As for `Cc1ccc(-c2nn3c(C)nnc3c3ccccc23)cc1S(=O)(=O)N1CCCC1`, the figure is 93.1%.
As for `CN(C)c1ccc(/C=C2\SC(=Nc3ccccc3)N(CCO)C2=O)cc1`, the figure is 92.8%; as for `Cc1[nH]c2ccccc2c1SCC(=O)Nc1nccs1`, 108%.
Consider `COc1cc(/C=C2/C(=N)N3N=C(c4ccccc4C)SC3=NC2=O)ccc1OC(=O)c1ccco1`, for which the % bound was 91.3%.
As for `CN1CCC(N(C)C(=O)Nc2c[nH]c3ccccc23)CC1`, the figure is 96.9%; as for `O=C1C=C(Nc2ccccc2)C(=O)N1Cc1ccccc1`, 102%.
To `O=C(O)CN1C(=O)/C(=C2/OC(=O)c3ccccc32)SC1=S` belongs 95.4%; to `CC(C)n1c(-c2ccncc2)n[nH]c1=S`, 98.6%; to `O=C1c2ccc(-c3nc4ccccc4c(=O)o3)cc2C(=O)N1c1ccc2c(c1)OCO2`, 90%.
Turning to `CC(C)=N/N=C1/NC(=O)C(CC(=O)Nc2cccc3ccccc23)S1` (centres undefined), the % bound was 96.1%.
With `COC(=O)C1CC2=CC(=O)CCC2(C)C2C(O)CC3(C)C(CCC34CCC(=O)O4)C12` (centres undefined), the % bound is 103%.
For `O=C(CSc1ccc(-c2ccccc2)nn1)NCC1CCCO1` (centres undefined), the % bound was 91.3%.
For the compound `O=C(c1cccs1)c1coc2c1cc(O)c1ccccc12`, the % bound is 94.6%.
As for `CC(c1ccccc1)n1c(SCc2nc(-c3ccc(C(C)(C)C)cc3)no2)n[nH]c1=O` (centres undefined), the % bound was 95.1%.
To `O=C1c2ccccc2C(=O)N1CCc1nn[nH]n1` belongs 93.6%.
Regarding `CNC(=S)N/N=C/c1cccnc1`, the % bound is 96.3%.
On to `CC12CN3CC(C)(CN(C1)C31C(=O)Nc3ccccc31)C2O` (centres undefined), for which the % bound was 103%.
To `C/C(=N\NC1=NCCCCC1)c1ccccc1` belongs 95.3%; to `O=C(Nc1ccccn1)c1cc2c(s1)CCCC2`, 94.3%; to `c1ccc2c(c1)OC1OC2Oc2ccccc21`, 98.8%.
To `CCc1ccc2[nH]c(=O)c(Cc3ccccc3)c(O)c2c1` belongs 98.2%; to `COc1cccc(CNc2ccc3c(c2)ncn3C)c1`, 107%; to `Cc1nc(N)sc1-c1ccnc(Nc2cccc([N+](=O)[O-])c2)n1`, 104%.
To `C=CCc1ccc(OCC(=O)ONN)c(OC)c1` belongs 104%; to `O=C(NCCSCc1ccco1)C1CCC1`, 98.2%; to `S=C(c1ccccn1)N1CCN(C(=S)c2ccccn2)CC1`, 96.1%.
